# PubChem BioAssay (Tox21)
# Inconclusive results are not listed. Entries that show only a call come without a potency. Unmarked numbers belong to inactive results. The source made the active and inactive calls. Calls follow the shape of the full dose curve.
# Target: D(2) dopamine receptor (Homo sapiens) (UniProt P14416)
# Test: Dopamine D2 receptor (DRD2) small molecule agonists, cell-based qHTS assay (AID 1963594); also: nearly all actives have a fitted effect of over 35% in size
# Conditions: HEK293-DRD2 cAMP HTRF, agonist mode, 30 min; series mostly up to 92.4 µM; activation: at the top concentration
# Excerpt: National Center for Advancing Translational Sciences [NCATS]
# Division of Preclinical Innovation [DPI]
# U.S. Environmental Protection Agency [EPA]
# National Institutes of Environmental Health Sciences [NIEHS]
# National Toxicology Program [NTP]
# U.S. Food and Drug Administration [FDA]
# DRD2 is the D2 subtype of the dopamine receptor, which is coupled to Gi subtype of G protein-coupled receptor. This G protein-coupled receptor inhibits adenylyl cyclase activity. The DRD2-HEK293 cell line stably expressing D2 dopamine receptor can be used for screening agonists and antagonists of interactions between D2 and its ligands. The Hek293-DRD2 cAMP assay is based on HTRF technology. It measures changes of cAMP accumulation in response to Gi coupled GPCR activation or inhibition.
# Tox21 Assay Protocol Summary:
# DRD2-Hek293 cells were dispensed at 600 cells/3uL/well in 1536-well white plates using a Multidrop Dispenser. After the assay plates were incubated at a 37 C/5% CO2 incubator for 24 h, 1 uL of Ro20-1724 at final concentration of 0.1 mM was transferred to the assay plate by a Flying Reagent Dispenser. Following Ro20-1724 addition, 23 nL of compound dissolved in DMSO, positive controls or DMSO only was added to the assay plates via Wako pintool station. The assay plates were incubated at room temperature for 10 min. Next, 1 uL of NKH477 at 200nM was added into the plates. After the assay plates were incubated at room temperature for an additional 30 min, 2.5 ul/well of cAMP-d2 and 2.5 ul/well of anti-cAMP-cryptate were added respectively into the assay plates using a Flying Reagent Dispenser. The plates were incubated at room temperature for 1 h. The fluorescence intensity in the plates was measured at 340 nm excitation and 665 & 620 nm emission by an Envision plate reader.
# Chain of D(2) dopamine receptor (Homo sapiens) (P14416 whole entry, looked up): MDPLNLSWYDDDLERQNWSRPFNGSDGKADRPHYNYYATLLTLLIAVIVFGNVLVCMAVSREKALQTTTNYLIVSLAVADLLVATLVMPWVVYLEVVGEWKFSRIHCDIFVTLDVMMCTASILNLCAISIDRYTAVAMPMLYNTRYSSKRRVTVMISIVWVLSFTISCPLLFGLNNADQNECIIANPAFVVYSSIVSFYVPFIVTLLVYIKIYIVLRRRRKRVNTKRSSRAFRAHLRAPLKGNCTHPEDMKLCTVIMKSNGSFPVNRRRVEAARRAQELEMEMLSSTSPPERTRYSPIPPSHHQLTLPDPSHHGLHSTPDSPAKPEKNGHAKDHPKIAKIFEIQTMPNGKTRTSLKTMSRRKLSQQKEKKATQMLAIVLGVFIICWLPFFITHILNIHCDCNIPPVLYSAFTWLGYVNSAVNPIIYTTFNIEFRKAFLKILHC
Structure (SMILES),activation,Potency
Nc1ccc2c(O)cc(S(=O)(=O)O)cc2c1,10.2%,–
Cc1c(OCC(F)(F)F)ccnc1CS(=O)c1nc2ccccc2[nH]1 (stereo not given),-15.7% [at 42.5 µM],–
C#C[C@]1(O)CC[C@H]2[C@@H]3CCC4=CC(=O)CC[C@@H]4[C@H]3CC[C@@]21CC,–,inactive
CC(=O)CCc1ccccc1,–,inactive
Cc1ccc(O)cc1,–,inactive
CC(=O)Nc1ccccc1,–,inactive
CC(=O)N[C@@H](CS)C(=O)O,–,inactive
CCCCC(CC)COC(=O)/C=C\C(=O)OCC(CC)CCCC (stereo not given),–,inactive
O=Cc1ccc(CO)o1,–,inactive
CCCCCCCCCCCCCC(=O)OC(C)C,–,inactive
CCOC(=O)C(C#N)=C(c1ccccc1)c1ccccc1,–,inactive
C=C(C)C(=O)OCC(CC)(COC(=O)C(=C)C)COC(=O)C(=C)C,–,inactive
CNC(=O)Oc1ccc2c(c1)[C@]1(C)CCN(C)[C@@H]1N2C,–,inactive
CCCCCCCCO,–,inactive
CC1(C)CC(N=C=O)CC(C)(CN=C=O)C1 (stereo not given),–,inactive
O=C(O)Cc1cccc2ccccc12,–,inactive
CCC[C@H](N[C@@H](C)C(=O)N1[C@H](C(=O)O)C[C@@H]2CCCC[C@@H]21)C(=O)OCC,–,inactive
Oc1ccc(O)cc1,–,inactive
CN(C)CCCN,–,inactive
O=C(O)CCCC[C@@H]1SC[C@@H]2NC(=O)N[C@@H]21,14.1%,–

Structure (SMILES),activation,Potency
O=C1NC(=O)c2ccccc21,–,inactive
CCOC(=O)NNc1nncc2ccccc12,–,inactive
CC(C)c1ccc(C(C)C)cc1,–,inactive
NS(=O)(=O)c1cc2c(cc1Cl)NCNS2(=O)=O,–,inactive
Nc1ccc(S(=O)(=O)Nc2cnc3ccccc3n2)cc1,–,inactive
NC(N)=NC(=O)c1nc(Cl)c(N)nc1N,–,inactive
CN(C)CCOC(=O)COc1ccc(Cl)cc1,–,inactive
Cc1c(C(N)=O)cc([N+](=O)[O-])cc1[N+](=O)[O-],–,inactive
C[C@]12C=CC(=O)C=C1CC[C@@H]1[C@@H]2[C@@H](O)C[C@@]2(C)[C@H]1CC[C@]2(O)C(=O)CO,–,inactive
CCCCOCCOCCO,–,inactive
CN(C)c1nc(N(C)C)nc(N(C)C)n1,–,inactive
COc1ccc(C(=O)c2ccccc2)c(O)c1,–,inactive
CCCCC1(COC(=O)CCC(=O)O)C(=O)N(c2ccccc2)N(c2ccccc2)C1=O,–,inactive
CCCCCCC(=O)O,–,inactive
O=C1CCCCCCCCCCCN1,–,inactive
COc1ccc(NC(C)=O)cc1N,–,inactive
CCCCCCCCCCCCCCCCCC(=O)OCC(O)CO (stereo not given),–,inactive
CCC(O)OC(O)CC (stereo not given),–,inactive
CCCCCCCCCC,–,inactive
O=Cc1ccccc1O,–,inactive
